Source: PubChem BioAssay (EPA / NIEHS)
Values joined by “and” are separate entries in the source; they are usually repeats but may differ in a detail not shown here. Equal entries are not always repeated. Results filed as inconclusive are left out. Some structures have more than one record in an assay (separate samples or runs), and their calls can disagree. Active and inactive are the calls of the source. How the source made its calls: active means hit-call score of the fitted dose curve at least 0.9, where 1 is the maximum; inconclusive means response in the unintended direction; inactive means score below 0.9.

Experiments:
[1] = ATG_XTT_Cytotoxicity: Cytotoxicity Assessment in the Attagene TRANS-FACTORIAL HepG2 Assay (AID 2283584);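 on AC50: XTT signal for cell number as viability in transfected HepG2 cells; cells exposed to compound for 24 h before reading; active means loss of viability signal versus DMSO baseline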
Summary of the method: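 HepG2 cells transiently transfected with GAL4-UAS multiple reporter units, dosed 24 h; cytotoxicity read by XTT as loss of signal versus DMSO baseline.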

[2] = TOX21_p53_BLA_p2_viability: Viability Assessment in the Tox21 HCT-116 p53 Agonism Beta-lactamase Assay, Phase 2 (AID 2283591);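 further: compound exposure lasted 16 h at 37 °C; actives lower the ATP signal meaning cytotoxicity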
Summary of the method: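 HCT116 p53-bla cells, 4000/well, dosed after 5 h plating (217-fold dilution of DMSO stocks) and incubated 16 h at 37C. Viability taken as cellular ATP by CellTiter-Glo luminescence after 30 min RT; signal loss marks cytotoxicity.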

[3] = target: Cellular tumor antigen p53 (Homo sapiens) (UniProt P04637); experiment: TOX21_p53_BLA_p2_ratio: Tox21 HCT-116 p53 Agonism Beta-lactamase Assay, Ratio, Phase 2 (AID 2283592)
Cellular tumor antigen p53 (Homo sapiens), sequence (P04637 whole entry, looked up): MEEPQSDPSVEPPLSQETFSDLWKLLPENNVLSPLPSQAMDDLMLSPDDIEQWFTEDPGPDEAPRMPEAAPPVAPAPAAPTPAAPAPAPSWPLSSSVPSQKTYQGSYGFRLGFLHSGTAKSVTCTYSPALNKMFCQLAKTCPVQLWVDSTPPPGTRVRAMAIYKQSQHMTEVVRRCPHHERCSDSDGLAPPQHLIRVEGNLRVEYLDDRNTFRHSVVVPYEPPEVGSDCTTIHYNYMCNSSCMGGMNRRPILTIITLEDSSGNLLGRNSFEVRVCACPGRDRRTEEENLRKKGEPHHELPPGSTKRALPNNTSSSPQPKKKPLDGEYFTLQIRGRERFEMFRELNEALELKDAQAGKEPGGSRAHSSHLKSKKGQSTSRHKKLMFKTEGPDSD
Summary of the method: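 First, HCT116 reporter cells settle for 5 h at 37C. Next, DMSO compound solutions are pinned in (217-fold dilution) and left 16 h. Finally, CCF4-AM substrate is loaded 2 h at room temperature and the 460/530 nm ratio read.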

[4] = TOX21_p53_BLA_p3_viability: Viability Assessment in the Tox21 HCT-116 p53 Agonism Beta-lactamase Assay, Phase 3 (AID 2283593);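 further: cells exposed to compound for 16 h before reading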
Summary of the method: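 HCT116 cells, 4000/well, dosed 5 h after plating by pin transfer (217-fold dilution from DMSO stock) and incubated 16 h at 37C, 5% CO2. Viability read as ATP luminescence with CellTiter-Glo after 30 min at room temperature.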

[5] = target: Cellular tumor antigen p53 (Homo sapiens) (UniProt P04637); experiment: TOX21_p53_BLA_p3_ratio: Tox21 HCT-116 p53 Agonism Beta-lactamase Assay, Ratio, Phase 3 (AID 2283596)
Summary of the method: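 Cells were seeded at 4000/well, rested 5 h at 37C, then dosed with DMSO compound solutions (217-fold dilution) for 16 h. CCF4-AM substrate was loaded for 2 h at room temperature, and the 460/530 nm emission ratio was fitted for gain of signal versus DMSO.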

[6] = TOX21_p53_BLA_p4_viability: Viability Assessment in the Tox21 HCT-116 p53 Agonism Beta-lactamase Assay, Phase 4 (AID 2283597);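 further: hits lower the luminescence signal meaning cytotoxicity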
Summary of the method: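 4000 HCT116 cells per well; 5 h attachment; compounds from DMSO, 217-fold dilution; 16 h at 37C. Then CCF4-AM, 2 h RT, followed by CellTiter-Glo, 30 min RT, luminescence. Decrease = cytotoxicity.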

[7] = target: Cellular tumor antigen p53 (Homo sapiens) (UniProt P04637); experiment: TOX21_p53_BLA_p5_ratio: Tox21 HCT-116 p53 Agonism Beta-lactamase Assay, Ratio, Phase 5 (AID 2283599)
Summary of the method: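 HCT-116 p53-bla cells (4000/well) plated 5 h, dosed with compound (217-fold DMSO dilution) for 16 h at 37 C; CCF4-AM substrate 2 h at room temperature. Activity is the 460/530 nm emission ratio (405 nm excitation), fitted in gain-of-signal direction versus DMSO.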

Measured: AC50

CN(C)CCC=C1c2ccccc2CCc2ccccc21
inactive: [3] | [4] | [5] | [6]
active: [1] 157 µM | [2] 74.2 µM | [6] 72.1 µM

CC(C)(C)c1ccc(S)cc1
inactive: [1] | [2]

CCCCC/C=C\C=C\C(=O)OCC
active: [2] 68.7 µM | [3] 75.6 µM | [4] 49.1 µM | [6] 66.6 µM | [7] 73.4 µM
inactive: [1] | [5]

CC1(C)CC(N)CC(C)(CN)C1 (centres undefined)
inactive: [1] | [2] | [3] | [4] | [5] | [6] | [7]

OCC=Cc1ccccc1
inactive: [1]

c1ccc(OCCOc2ccccc2)cc1
inactive: [1] | [2] | [3] | [4] | [5] | [6] | [7]

CCC(=O)OC/C=C(\C)CCC=C(C)C
inactive: [1]

O=C1CCCCCCCCCCCC(=O)OCCO1
inactive: [1]

O=Cc1ccccc1O
inactive: [1] | [2] | [3] | [4] | [5] | [6] | [7]

NC(N)=S
inactive: [1] | [2] | [3] | [4] | [5] | [7]

CC(O)COCC(C)O (centres undefined)
inactive: [1] | [2] | [3] | [4] | [5] | [6] | [7]

COc1ccccc1O
inactive: [1] | [2] | [3] | [4] | [5] | [6] | [7]

O=C(O)c1cc2ccccc2cc1O
inactive: [1]

NC(=O)NC(N)=O
inactive: [1] | [2] | [3] | [4] | [5] | [7]

C=CC(O)CCCCC (centres undefined)
inactive: [1] | [2] | [3] | [4] | [6]

C[C@H](CCC(=O)O)[C@H]1CC[C@H]2[C@@H]3CC[C@@H]4C[C@H](O)CC[C@]4(C)[C@H]3CC[C@]12C
active: [2] 16.3 µM and 14.2 µM | [3] 21.8 µM | [4] 31.4 µM and 30 µM | [5] 31.1 µM | [6] 13.5 µM | [7] 18.2 µM
inactive: [1] | [3] | [5] | [6] | [7]

CCCCOCC(C)OCC(C)O (centres undefined)
inactive: [1]

c1ccc(Cc2ccccc2)cc1
inactive: [1] | [2] | [3]

CC(=O)c1ccc(O)cc1
inactive: [1] | [2] | [3] | [4] | [5] | [7]

CC(=O)C1C(=O)C=C(C)OC1=O (centres undefined)
inactive: [1] | [2] | [3] | [4] | [5] | [7]

CC(=O)c1ccc(C)cc1
inactive: [1]

Cc1cc(O)c2c(c1)C(=O)c1cc(O)cc(O)c1C2=O
active: [3] 6.55 µM and 13.2 µM | [5] 12 µM and 33.3 µM | [7] 11.9 µM
inactive: [1] | [2] | [4] | [7]

C=C1CC/C=C(\C)CC[C@@H]2[C@@H]1CC2(C)C
inactive: [1] | [2] | [3] | [4] | [6] | [7]

COc1ccccc1NC(=O)CC(C)=O
inactive: [1] | [2] | [3] | [4] | [6] | [7]

Cc1ccncc1
inactive: [1] | [2] | [3] | [4] | [5] | [6] | [7]

NC(N)=NC(N)=NCCc1ccccc1
active: [3] 20.4 µM | [5] 30.6 µM
inactive: [1] | [2] | [3] | [4] | [5] | [6] | [7]

FC(F)(F)c1ccc(Cl)c(Cl)c1
inactive: [1] | [2] | [3] | [4] | [5] | [6] | [7]

CC1(C)[C@H](C=C(Cl)Cl)[C@H]1C(=O)OCc1cccc(Oc2ccccc2)c1
inactive: [1]

CCCCCCCCOC(=O)c1ccc(O)cc1
inactive: [1]
active: [1] 100 µM

O=S1(=O)CC(Cl)(Cl)C(Cl)(Cl)C1
inactive: [3]
active: [1] 26 µM | [2] 7.38 µM | [4] 24.9 µM | [5] 47.6 µM | [6] 9.34 µM | [7] 39.4 µM

O=C(O)c1cccc(Cl)n1
inactive: [1] | [2]

CCCCCCCCCCCCOC(C)=O
inactive: [1]

CC(C)(C)C1CCC(O)CC1 (centres undefined)
inactive: [1] | [2] | [3] | [4] | [6]

Nc1ccc(O)c(N)c1
active: [4] 64 µM
inactive: [1] | [2] | [3] | [4] | [5] | [6] | [7]

CCCCCCCCCC(=O)OCC
inactive: [1] | [2] | [3] | [4] | [5] | [7]

COC(=O)C(C)Oc1ccc(Oc2ncc(C(F)(F)F)cc2Cl)cc1 (centres undefined)
inactive: [1] | [2] | [3] | [4] | [5] | [6]

CC1=CC(O)CC(C)(C)C1 (centres undefined)
inactive: [1] | [2] | [3]

OC[C@H]1O[C@@H](O[C@H]2[C@H](O)[C@@H](O)[C@H](O)O[C@@H]2CO)[C@H](O)[C@@H](O)[C@H]1O
inactive: [1] | [2] | [3]

CC(=O)OC/C=C(C)/C=C/C=C(C)/C=C/C1=C(C)CCCC1(C)C
inactive: [1] | [2] | [3] | [4] | [6] | [7]

O=S(=O)(O)CCCN1CCOCC1
inactive: [1] | [2] | [6] | [7]

CCCCN(CCO)CCO
inactive: [1] | [3] | [4]

CCCCCCCCCCCCOCCOS(=O)(=O)O
active: [1] 154 µM | [6] 60.4 µM
inactive: [2] | [4] | [7]
